Compounds without any hit were thinned out: in the full panel of roughly 83,000, 20% have a hit.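 A percent growth of 40 corresponds to 60% growth inhibition; 0 means no net growth; -100 means all cells died. Active threshold: below 10.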 Unmarked numbers belong to inactive results. Active and inactive are the calls of the source.

One experiment concerns RPMI-8226 leukemia. The experiment is described as follows: NCI-60 one-dose screen, 48 h (100 = growth as untreated, 0 = no growth, -100 = all killed). To be noted: 10 µM unless noted.
Consider `COC(=O)c1ccc2[nH]c(O)c(C(=Nc3ccc(N(C)C(=O)CN4CCN(C)CC4)cc3)c3ccc([N+](=O)[O-])cc3)c2c1`, for which the growth was 31%. Consider `O=C1OC(c2ccc(-c3ccccc3)cc2)=C/C1=C/c1c2ccccc2cc2ccccc12`, for which the growth was 85.3%. Regarding `O=C(O)c1ccc(-c2nn(-c3ccc(C(=O)O)cc3)cc2CNc2ccc(Br)cc2)cc1`, the growth is 108%. On the same count and under the same terms, to `O=C(N/N=C\c1ccc(-c2ccc(Br)cc2)o1)c1cc2oc(-c3cccc(C(F)(F)F)c3)cc2[nH]1` belongs 98.4%; to `COC(=O)c1ccc2[nH]c(O)c(C(=Nc3ccc(N(C)C(=O)CN4CCN(C)CC4)cc3)c3ccc(N)cc3)c2c1`, 84%.

Regarding `COC(=O)c1ccc(C(=Nc2ccc(N(C)C(=O)CN3CCN(C)CC3)cc2)c2c(O)[nH]c3ccc(C(=O)OC)cc23)cc1`, the growth was 15.1%. `Cc1ccc(C(C)C)c(OCc2ccc(C(=O)N/N=C/c3cccc(O)c3O)cc2)c1`: the growth is 28.8%. The same measure, in the same setting: in the case of `O=C1Nc2c(c(=O)n(-c3ccccc3)c3ccccc23)C(c2ccc(Cl)cc2)N1` (stereo unspecified) it was 90.5%; in that of `O=c1c2c(c3ccccc3n1-c1ccccc1)NC(=S)NC2c1ccccc1` (stereo unspecified), 50.1%. Turning to `COC(=O)c1ccc2[nH]c(O)c(C(=Nc3ccc(N(C)C(=O)CN4CCN(C)CC4)cc3)c3ccc(CCO)cc3)c2c1`, the growth was 30.8%. As for `CCCCn1c(Cc2ccc(OC)cc2)nc2cc(OC)c(OC)cc2c1=O`, the growth was 26.1%. The same measure, in the same setting: to `Cc1[nH]n(C(=S)Nc2nc3cc(Cl)c(F)cc3s2)c(=O)c1N=Nc1ccc(F)c(Cl)c1` belongs 70.9%; to `Clc1ccc(N/N=C(\c2ccccc2)c2ccccn2)nc1`, 4.95% (active). On to `c1ccc(Nc2ncc3c(n2)-c2cccn2CC3)cc1`, for which the growth is 97%. Consider `C=CCC(CCC(CC=C)C(=O)OCC)C(=O)OCC` (stereo unspecified), for which the growth is 101%. For `O=[N+]([O-])c1ccc(-c2ncc(-c3ccc(O)cc3O)[nH]2)cc1`, the growth was 74.1%. On the same count and under the same terms, in the case of `CC(=O)OC1/C=C\CC/C=C\C1` (stereo unspecified) it was 101%; in that of `CCN(CC)CCCNc1c2ccc(Cl)cc2nc2ccc(OC)cc12`, -21.5% (active); in that of `COc1cc(-c2nn(-c3ccc(NC(=O)Nc4cc(C(F)(F)F)cc(C(F)(F)F)c4)cc3)cc2-c2ccncc2)ccc1Cl`, -2.24% (active). `CC(=O)Nc1nc(C)c(C(=O)NN)s1`: the growth is 120%.

Regarding `CC/C(=N\Nc1nc2ccccc2n1C)c1ccccn1`, the growth was 10.4%. On the same count and under the same terms, in the case of `CC(=O)OCC1O[C@@H](OC(C)=O)[C@@H](NC(=O)NS(=O)(=O)c2ccccc2)C(OC(C)=O)[C@@H]1OC(C)=O` (stereo partly specified) it was 107%; in that of `Cc1nc2c(nnn2-c2ccccc2)c2nc(-c3ccccc3)oc(=O)c12`, 113%; in that of `CCc1ccc(C(=Nc2ccc(N(C)C(=O)CN3CCN(C)CC3)cc2)c2c(O)[nH]c3ccc(C(=O)OC)cc23)cc1`, -46.9% (active).

Consider `C=C[C@]1(C)C=C2C(=O)[C@@]3(O)OC[C@@]4(CCCC(C)(C)C43O)C2(O)C(O)C1` (stereo partly specified), for which the growth was 15.2%. Still for that read-out and setting: in the case of `CCOC(=O)c1c2c(cn1Cc1ccccc1)-c1oncc1CC2` it was 100%.

The subject of the next experiment is OVCAR-8 ovarian. Described as above. To be noted: 10 µM unless noted.
Take `O=C(Nc1ccc(-n2cc(-c3ccncc3)c(-c3ccc(Cl)c(O)c3)n2)cc1)c1cc(C(F)(F)F)cc(C(F)(F)F)c1`: the growth was 65.4%. With `COc1ccc(C2CC(=O)c3c(O)cc(OC4OC(COC5OC(C)C(O)C(O)C5O)C(O)C(O)C4O)cc3O2)cc1O` (stereo unspecified), the growth is 94.8%. Same read-out and setting: to `O=C(NCCNCCO)c1cc([N+](=O)[O-])cc([N+](=O)[O-])c1O` belongs 101%; to `O=Nc1ccc(O)c2ccccc12`, 7.56% (active). Take `CC(=O)N1CCN(CCNC(=O)n2cc(-c3ccncc3)c(-c3ccc(O)c(Cl)c3)n2)CC1`: the growth is 106%.

On to `NC(=O)c1c(Nc2ccccc2)nn2cc(-c3nc4ccccc4s3)c(N)nc12`, for which the growth is 102%. Turning to `CC(O)CN(CCO)CCN(CCO)CC(C)O` (stereo unspecified), the growth is 106%. As to `COC(=O)c1ccc2[nH]c(O)c(C(=Nc3ccc(N(C)C(=O)CN4CCN(C)CC4)cc3)c3ccc(OC)cc3)c2c1`, the growth was 25.6%. In the case of `c1ccc(C(=NNc2nc3ccccc3o2)c2ccccn2)nc1`, the growth is 18.7%.

Consider `COC(=O)C(Cc1cnc[nH]1)N1CC(=O)N2[C@@H](c3ccccc3)SC[C@H]2C1=O` (stereo partly specified), for which the growth is 98.4%. Regarding `COC(=O)c1ccc2[nH]c(O)c(C(=Nc3ccc(N(C)C(=O)CN4CCN(C)CC4)cc3)c3ccc4c(c3)OCO4)c2c1`, the growth was 20.3%. As for `Cc1ccc(NCc2cn(-c3ccc(C(=O)O)cc3)nc2-c2ccc(C(=O)O)cc2)cc1`, the growth was 97.8%.

As for `O=C(c1ccccc1)c1ccccc1-c1ccccc1`, the growth is 36.7%. With `CCCCCCC(C(=O)OCC)(C(=O)OCC)C1CCCCCC1`, the growth is 107%. Take `COC(=O)c1ccc2[nH]c(O)c(C(=Nc3ccc(N(C)C(=O)CN4CCN(C)CC4)cc3)c3ccc([N+](=O)[O-])cc3)c2c1`: the growth is 37%. Turning to `O=C1OC(c2ccc(-c3ccccc3)cc2)=C/C1=C/c1c2ccccc2cc2ccccc12`, the growth was 97.6%. On to `O=C(O)c1ccc(-c2nn(-c3ccc(C(=O)O)cc3)cc2CNc2ccc(Br)cc2)cc1`, for which the growth is 104%. As to `O=C(N/N=C\c1ccc(-c2ccc(Br)cc2)o1)c1cc2oc(-c3cccc(C(F)(F)F)c3)cc2[nH]1`, the growth was 103%. As to `COC(=O)c1ccc2[nH]c(O)c(C(=Nc3ccc(N(C)C(=O)CN4CCN(C)CC4)cc3)c3ccc(N)cc3)c2c1`, the growth is 116%. Take `COC(=O)c1ccc(C(=Nc2ccc(N(C)C(=O)CN3CCN(C)CC3)cc2)c2c(O)[nH]c3ccc(C(=O)OC)cc23)cc1`: the growth was 30.7%. With `Cc1ccc(C(C)C)c(OCc2ccc(C(=O)N/N=C/c3cccc(O)c3O)cc2)c1`, the growth is 23.7%. Turning to `O=C1Nc2c(c(=O)n(-c3ccccc3)c3ccccc23)C(c2ccc(Cl)cc2)N1` (stereo unspecified), the growth was 82.4%.

Consider `O=c1c2c(c3ccccc3n1-c1ccccc1)NC(=S)NC2c1ccccc1` (stereo unspecified), for which the growth was 106%. On to `COC(=O)c1ccc2[nH]c(O)c(C(=Nc3ccc(N(C)C(=O)CN4CCN(C)CC4)cc3)c3ccc(CCO)cc3)c2c1`, for which the growth was 64.5%. On to `CCCCn1c(Cc2ccc(OC)cc2)nc2cc(OC)c(OC)cc2c1=O`, for which the growth was 78.2%. Same read-out and setting: to `Cc1[nH]n(C(=S)Nc2nc3cc(Cl)c(F)cc3s2)c(=O)c1N=Nc1ccc(F)c(Cl)c1` belongs 103%; to `Clc1ccc(N/N=C(\c2ccccc2)c2ccccn2)nc1`, 11.3%; to `c1ccc(Nc2ncc3c(n2)-c2cccn2CC3)cc1`, 104%. Regarding `C=CCC(CCC(CC=C)C(=O)OCC)C(=O)OCC` (stereo unspecified), the growth is 95.2%. Consider `O=[N+]([O-])c1ccc(-c2ncc(-c3ccc(O)cc3O)[nH]2)cc1`, for which the growth was 101%. Consider `CC(=O)OC1/C=C\CC/C=C\C1` (stereo unspecified), for which the growth is 98.8%. With `CCN(CC)CCCNc1c2ccc(Cl)cc2nc2ccc(OC)cc12`, the growth is 4.01% (active).

With `COc1cc(-c2nn(-c3ccc(NC(=O)Nc4cc(C(F)(F)F)cc(C(F)(F)F)c4)cc3)cc2-c2ccncc2)ccc1Cl`, the growth was 9.59% (active). On to `CC(=O)Nc1nc(C)c(C(=O)NN)s1`, for which the growth is 111%. Same read-out and setting: to `CC/C(=N\Nc1nc2ccccc2n1C)c1ccccn1` belongs 15.5%. With `CC(=O)OCC1O[C@@H](OC(C)=O)[C@@H](NC(=O)NS(=O)(=O)c2ccccc2)C(OC(C)=O)[C@@H]1OC(C)=O` (stereo partly specified), the growth is 113%. Regarding `Cc1nc2c(nnn2-c2ccccc2)c2nc(-c3ccccc3)oc(=O)c12`, the growth is 111%. With `CCc1ccc(C(=Nc2ccc(N(C)C(=O)CN3CCN(C)CC3)cc2)c2c(O)[nH]c3ccc(C(=O)OC)cc23)cc1`, the growth is -34.5% (active). `C=C[C@]1(C)C=C2C(=O)[C@@]3(O)OC[C@@]4(CCCC(C)(C)C43O)C2(O)C(O)C1` (stereo partly specified): the growth was 58.3%. With `CCOC(=O)c1c2c(cn1Cc1ccccc1)-c1oncc1CC2`, the growth is 84.9%.

These data come from PubChem BioAssay (NCI).
